Rows were chosen to be rich in hits. Some 4.3% of all compounds tested hit in one or more screens of this group.
ADAM10 inh – human ADAM10 inhibitors, primary screen, biochemical, QFRET, HTS; recombinant ADAM10, EDANS/DABCYL FRET peptide cleavage, 3 h; Disintegrin and metalloproteinase domain-containing protein 10 (Homo sapiens), O14672; 370,000 compounds, 0.62% hits; inhibition, % at 7 µM;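 active = inhibition above a per-campaign cutoff equal to the mean of compounds falling between control-based bounds plus 3 SD, cut at about 20% in these data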;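 note: 0% = DMSO wells while the 100% control is not disclosed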
ADAM17 inh – ADAM17 inhibitors, primary screen, biochemical, QFRET. Disintegrin and metalloproteinase domain-containing protein 17 (Homo sapiens), P78536. recombinant ADAM17, EDANS/DABCYL FRET peptide cleavage. inhibition, % at 6.95 µM. 370,000 compounds, 0.83% hits;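 active = inhibition above the mean of compounds lying between control limits plus 3 SD, set per campaign, cut at about 8.5% in these data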;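 note: 0% = DMSO-only wells as the low control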
FAS-TE inh – FAS thioesterase domain inhibitors, primary screen, biochemical, fluorescence intensity, uHTS | recombinant FAS-TE, OMFH fluorogenic substrate, fluorescence endpoint | inhibition, % at 15 µM | 360,000 compounds, 0.67% hits | AID 602261, 2012;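 active = compounds whose normalised, plate-corrected inhibition of enzyme fluorescence in the single-dose primary screen is 50% or more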;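 note: 0% = DMSO with enzyme and 100% = substrate without enzyme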
HGIII-sPLA2 inh – human group III sPLA2 inhibitors, primary screen, biochemical, QFRET, BODIPY PC-A2 liposome substrate; inhibition, % at 12.2 µM; AID 743126, 2013; QFRET BODIPY PC-A2 liposome hydrolysis, fluorescence; 370,000 compounds, 0.56% hits; Group 3 secretory phospholipase A2 (Homo sapiens), Q9NZ20;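 active = inhibition above mean plus 3 SD of compounds lying within the high and low control bounds, cut at about 19% in these data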;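 note: 0% = median of test compound wells and 100% = no enzyme DMSO wells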
Target sequence (Q9NZ20 whole entry, looked up): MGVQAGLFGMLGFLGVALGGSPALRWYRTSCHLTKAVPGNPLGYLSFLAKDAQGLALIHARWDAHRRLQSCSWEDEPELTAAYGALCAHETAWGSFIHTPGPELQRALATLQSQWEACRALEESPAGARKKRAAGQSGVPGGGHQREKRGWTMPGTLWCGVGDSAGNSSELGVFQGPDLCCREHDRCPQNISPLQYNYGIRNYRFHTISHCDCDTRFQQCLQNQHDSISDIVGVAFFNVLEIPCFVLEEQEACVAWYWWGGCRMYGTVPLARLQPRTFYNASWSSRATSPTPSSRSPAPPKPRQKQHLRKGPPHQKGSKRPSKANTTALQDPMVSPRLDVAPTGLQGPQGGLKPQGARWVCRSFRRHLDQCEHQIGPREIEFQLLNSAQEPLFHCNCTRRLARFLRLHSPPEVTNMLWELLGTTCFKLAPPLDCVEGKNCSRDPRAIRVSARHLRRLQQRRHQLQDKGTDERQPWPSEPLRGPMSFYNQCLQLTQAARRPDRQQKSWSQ
GRIN3A LBD mod – binders of NR3A ligand-binding domain, primary screen, biophysical, differential scanning fluorimetry, uHTS | Glutamate receptor ionotropic, NMDA 3A (GRIN3A) ligand-binding domain | NR3A LBD differential scanning fluorimetry, Tm shift; 0% = protein alone, 100% = glycine-bound protein | Tm shift relative to glycine control, % at 25 µM | 340,000 compounds, 2.5% hits | AID 1259313, 2017;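 active = melting temperature shift of at least 10% of the positive control shift, at one fixed dose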
* = called active by the depositor; i = inactive; / = not tested or not shown.

SMILES | ADAM10 inh | ADAM17 inh | FAS-TE inh | HGIII-sPLA2 inh | GRIN3A LBD mod
COc1ccc(Cl)cc1C(=O)Nc1ccc(S(=O)(=O)N2CCCC2)cc1 | 0.8 | -4.9 | 0.2 | 6.8 | 19.6*
O=C(Nc1ccc(Cl)cc1Cl)O[C@@H]1CC[C@@]23CCCN2C(=O)CCC[C@H]3C1 | -0.2 | -3.1 | / | 7.6 | /
O=[N+]([O-])c1ccc2nc(-c3ccc(Cl)cc3)[nH]c2c1 | -84.6 | -22.4 | 16.7 | -2.0 | 28.3*
Fc1cccc(Nc2ncnc3sc4c(c23)CCC4)c1 | 3.6 | 3.9 | -0.5 | -10.1 | 12.7*
O=C(COC(=O)c1c2c(nc3ccccc13)/C(=C/c1cccc([N+](=O)[O-])c1)CCC2)NC1CCS(=O)(=O)C1 (configuration not stated) | 13.5 | 5.7 | 14.0 | -40.6 | 10.9*
NNC(=O)C(=O)/C=C1\NC2(CCCC2)Cc2ccccc21 | 6.1 | 2.0 | -3.5 | 10.9 | -1.0
O=C(Nc1cccc(S(=O)(=O)N2CCOCC2)c1)c1cn(-c2ccccc2)nc1-c1ccc(F)cc1 | 13.3 | 0.9 | 41.0 | -4.6 | 22.1*
CC(C)(C)C1CCC(=NNc2ccc(S(N)(=O)=O)cc2[N+](=O)[O-])CC1 (configuration not stated) | 6.4 | 0.2 | 18.1 | -0.6 | 16.5*
C=CCOC(=O)C1=C(C)NC(SCC(=O)Nc2ccc(C)c(Cl)c2)=C(C#N)C1c1ccco1 (configuration not stated) | 9.3 | -1.0 | 5.0 | -0.2 | 19.7*
C[C@H]1[C@@H](NC(=O)c2ccc(Cl)cc2)CC[C@@]23CCCN2C(=O)CCC[C@@H]13 | -6.9 | -4.1 | / | 6.8 | /
COC(=O)[C@]12C[C@H](CC(=O)NCc3cccc(C(F)(F)F)c3)C(=O)N(CCC3=CCCCC3)C1=C[C@H](C1CCCC1)O[C@@H]2C | 4.8 | -2.2 | / | -18.5 | /
CCc1cccc2c(C(=O)COC(=O)c3ccc([N+](=O)[O-])s3)c[nH]c12 | 16.9 | 8.5 | 30.7 | -27.0 | 10.5*
O=C(Nc1nnc(-c2cccnc2)s1)c1cnc2ccccc2c1 | -3.4 | 0.8 | / | -3.4 | /
N#C/C(=C/c1ccc(N2CCCCC2)cc1)c1cccc(F)c1 | 2.0 | -1.6 | 15.9 | 2.4 | 11.6*
COc1ccccc1NC(=O)c1ccc(NS(=O)(=O)c2ccc(F)c(Cl)c2)cc1 | -0.1 | 1.3 | 2.2 | -54.1 | 11.3*
O=C(CSc1nnc(-c2cccnc2)n1-c1ccccc1)c1ccccc1Cl | -0.7 | -1.2 | / | -27.9 | /
O=C(COC(=O)c1ccc(O)cc1O)Nc1ccc2ccccc2c1 | -0.8 | 1.6 | 14.0 | -21.1 | 13.7*
COc1cccc(C2c3cc4c(cc3OC(N3CCCC3)C2C)OCO4)c1O (configuration not stated) | 8.7 | 1.2 | 21.9 | -7.7 | 15.4*
O=C(CSc1nnc(NC(=O)c2ccco2)s1)Nc1ccc(F)cc1F | -4.5 | 1.1 | -6.1 | -5.5 | 4.0
CSc1ccccc1OCc1cc(C(=O)NCCN2CCCc3ccccc32)no1 | -13.0 | -3.1 | 4.0 | -2.2 | 11.9*
O=[N+]([O-])c1ccc(NC(=S)NCCc2ccc(F)cc2)cc1 | 18.8 | 7.7 | 47.8 | -13.6 | 30.2*
O=C(NCCNc1ccc([N+](=O)[O-])cc1C(F)(F)F)c1ccccc1 | 2.0 | 2.9 | 29.1 | 11.8 | -8.3
Cc1scc(C(=O)N/N=C/c2ccc(OCC(C)C)cc2)c1C | 5.2 | 5.5 | 24.6 | 1.6 | 7.7
Cc1cccc(NC(=O)c2ccc(NC(=O)c3ccccc3Br)cc2)c1 | 13.8 | 1.6 | 8.1 | -1.0 | 26.9*
Cc1c(Cc2ccccc2)c(=O)oc2cc(O)ccc12 | i | i | 8.4 | -26.2 | -4.6
SMILES | ADAM10 inh | ADAM17 inh | FAS-TE inh | HGIII-sPLA2 inh | GRIN3A LBD mod
CCC(C)(C)NC(=S)Nc1ccc(-c2nc3ccc(C)cc3s2)cc1 | i | i | -1.8 | 6.6 | 30.7*
Cc1ccc(OCCCC(=O)Nc2ccc(S(=O)(=O)N3CCOCC3)cc2)cc1 | 0.9 | 2.6 | 7.7 | -15.9 | 28.0*
Cc1onc(-c2ccccc2Cl)c1C(=O)NC(=S)Nc1ccc(C(C)C)cc1 | 9.1 | 2.6 | 31.0 | -12.8 | -1.2
Cc1ccc(C(=O)C2CCN(CC(=O)N3CC(C)CC(C)C3)CC2)cc1 (configuration not stated) | -10.7 | 1.2 | / | -0.6 | /
COc1ccc2c(c1)CN1CN(Cc3ccc(F)cc3)S(=O)(=O)CC21 (configuration not stated) | -29.6 | -11.0 | / | 3.2 | /
CC[C@H](NC(=O)[C@H]1O[C@@H](n2cnc3c(=O)[nH]c(N)nc32)[C@H](O)[C@@H]1O)c1ccccc1 | -16.3 | -4.9 | / | 8.2 | /
Cc1cc(NC(=O)/C=C/c2ccc(F)cc2)n(-c2nc3ccccc3[nH]2)n1 | -7.1 | 0.3 | -6.1 | -4.6 | 12.2*
O=C(NC(Cc1c[nH]c2ccccc12)C(=O)N/N=C/c1cccc2ccccc12)c1cccs1 (configuration not stated) | 11.5 | 1.1 | 37.3 | -64.2 | 19.4*
O=C(Nc1nc2cc3c(cc2s1)OCCO3)C1=COCCO1 | -2.3 | -1.6 | -0.3 | -16.0 | 11.0*
O=C(N/N=C/c1c[nH]c2ccccc12)c1cccs1 | -4.3 | -2.3 | 13.7 | -11.0 | 22.6*
CCn1c2ccccc2c2cc(NC(=O)COC(=O)c3cc(S(N)(=O)=O)c(Cl)cc3Cl)ccc21 | -3.5 | -3.9 | 9.1 | -14.6 | 13.8*
CCCCCCCCN1CN2Cc3cc(F)ccc3C2CS1(=O)=O (configuration not stated) | 7.8 | 3.5 | / | 7.2 | /
O=C(NCCc1c[nH]c2ccccc12)c1ccc(-n2cnnn2)cc1 | 2.7 | -1.0 | 4.5 | -12.8 | 13.1*
C/C(=N/NC(=O)c1ccoc1C)c1cccs1 | 5.4 | 1.7 | / | -2.6 | /
CCOC(=O)c1[nH]c(C)c(CN(CCc2ccc(OC)c(OC)c2)C(=O)CCCC(=O)O)c1C | 8.8 | 0.6 | -5.1 | -3.4 | 14.6*
O=C(Oc1ccc(Br)cc1C(=S)N1CCCC1)c1ccccc1Cl | 9.7 | 1.3 | 21.4 | -2.6 | 1.7
CCOc1ccc(N2C(=O)S/C(=C\c3ccc(O)c(OC)c3)C2=O)cc1 | 0.0 | -1.2 | -8.4 | -22.2 | -1.0
O=C(O)c1ccccc1Nc1cc(Cl)c2nonc2c1[N+](=O)[O-] | -7.1 | -3.5 | 29.0 | 6.4 | 0.8
Cc1nn(Cc2noc(C(=O)NCCc3ccccn3)n2)c(C)c1Br | 14.7 | 0.9 | -3.1 | -0.1 | -3.4
COc1ccccc1C1CCN(C(=O)c2ccccc2)CC1 | -1.9 | 3.7 | -1.7 | -3.6 | 0.6
Cc1nn(CCC(=O)NNC(=O)Nc2ccc(F)cc2)c(C)c1[N+](=O)[O-] | -2.0 | -0.1 | / | 2.0 | /
COc1ccc(NS(=O)(=O)c2ccc(NN=Cc3ccc(C(=O)O)cc3)c([N+](=O)[O-])c2)cc1 | -13.8 | -0.3 | / | 13.6 | /
CCOc1cc(C(=O)O)cc(Cl)c1OC | 1.7 | -2.3 | -8.2 | 6.3 | 21.4*

Source: PubChem BioAssay
